# The supplement of paper PMC8728848
# Only a selection was taken, and the strongest signals are over-represented in it overall.
# Columns and labels:
# Experiment in all cases: glycan array binding signal (z-score within array); higher = stronger binding
# [1] = test system: GlcNAc(a1-6)Gal(b1-4)GlcNAc; conditions: glycan notation: IUPAC condensed, linker removed; mutation: D138V, E140I
# Summary of the method: (§1)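 The binding signal is a Z-score computed within each array. Data were drawn from 3228 arrays in the Consortium for Functional Glycomics database, restricted to those with a known protein sequence. Scores were averaged over arrays of the same protein sequence at different concentrations or buffers, and over linkers, and negative values can be taken as non-binding.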
# [2] = test system: GlcNAc(b1-2)Gal(b1-3)GalNAc; conditions: glycan notation: IUPAC condensed, linker removed
# Summary of the method: as §1
# [3] = test system: GlcNAc(b1-2)Man(a1-3)[GlcNAc(b1-2)Man(a1-6)]Man(b1-4)GlcNAc(b1-4)GlcNAc; conditions: glycan notation: IUPAC condensed, linker removed
# Summary of the method: as §1
# [4] = test system: GlcNAc(b1-3)Gal(b1-4)GlcNAc; conditions: glycan notation: IUPAC condensed, linker removed
# Summary of the method: as §1
# GlcNAc(b1-3)Gal = conditions: glycan notation: IUPAC condensed, linker removed
# Summary of the method: as §1
# [5] = test system: GlcNAc(b1-2)Man(a1-3)[GlcNAc(b1-4)][GlcNAc(b1-2)Man(a1-6)]Man(b1-4)GlcNAc(b1-4)[Fuc(a1-6)]GlcNAc; conditions: glycan notation: IUPAC condensed, linker removed
# Summary of the method: as §1
# [6] = test system: GlcNAc(b1-2)[GlcNAc(b1-4)]Man(a1-3)[GlcNAc(b1-4)][GlcNAc(b1-2)Man(a1-6)]Man(b1-4)GlcNAc(b1-4)GlcNAc; conditions: glycan notation: IUPAC condensed, linker removed; mutation: R125K
# Summary of the method: as §1
# [7] = test system: GlcNAc(b1-2)[GlcNAc(b1-6)]Man(a1-6)[GlcNAc(b1-2)Man(a1-3)][GlcNAc(b1-4)]Man(b1-4)GlcNAc(b1-4)GlcNAc; conditions: glycan notation: IUPAC condensed, linker removed
# Summary of the method: as §1
# [8] = test system: GlcNAc(b1-2)[GlcNAc(b1-6)]Man(a1-6)[GlcNAc(b1-4)][GlcNAc(b1-2)Man(a1-3)]Man(b1-4)GlcNAc(b1-4)GlcNAc; conditions: glycan notation: IUPAC condensed, linker removed; mutation: R125K
# Summary of the method: as §1
# [9] = test system: GlcNAc(b1-3)Gal(b1-4)GlcNAc(b1-3)Gal(b1-4)GlcNAc(b1-3)Gal(b1-4)GlcNAc(b1-2)Man(a1-3)[GlcNAc(b1-3)Gal(b1-4)GlcNAc(b1-3)Gal(b1-4)GlcNAc(b1-3)Gal(b1-4)GlcNAc(b1-2)Man(a1-6)]Man(b1-4)GlcNAc(b1-4)[Fuc(a1-6)]GlcNAc; conditions: glycan notation: IUPAC condensed, linker removed
# Summary of the method: as §1
# [10] = test system: GlcNAc(b1-3)Gal(b1-4)GlcNAc(b1-3)Gal(b1-4)GlcNAc(b1-3)Gal(b1-4)GlcNAc(b1-3)Gal(b1-4)GlcNAc(b1-2)Man(a1-3)[GlcNAc(b1-3)Gal(b1-4)GlcNAc(b1-3)Gal(b1-4)GlcNAc(b1-3)Gal(b1-4)GlcNAc(b1-3)Gal(b1-4)GlcNAc(b1-2)Man(a1-6)]Man(b1-4)GlcNAc(b1-4)GlcNAc; conditions: glycan notation: IUPAC condensed, linker removed; mutation: R125K
# Summary of the method: as §1
# [11] = test system: GlcNAc(b1-2)Man(a1-3)[GlcNAc(b1-2)Man(a1-6)]Man(b1-4)GlcNAc(b1-4)[Fuc(a1-6)]GlcNAc; conditions: glycan notation: IUPAC condensed, linker removed
# Summary of the method: as §1
# [12] = test system: GlcNAc(b1-2)Man(a1-3)[GlcNAc(b1-4)][GlcNAc(b1-2)Man(a1-6)]Man(b1-4)GlcNAc(b1-4)GlcNAc; conditions: glycan notation: IUPAC condensed, linker removed
# Summary of the method: as §1
# [13] = test system: GlcNAc(b1-3)Gal(b1-4)GlcNAc(b1-2)[GlcNAc(b1-3)Gal(b1-4)GlcNAc(b1-6)]Man(a1-6)[GlcNAc(b1-3)Gal(b1-4)GlcNAc(b1-2)Man(a1-3)]Man(b1-4)GlcNAc(b1-4)GlcNAc; conditions: glycan notation: IUPAC condensed, linker removed
# Summary of the method: as §1
# [14] = test system: GlcNAc(b1-3)Gal(b1-4)GlcNAc(b1-3)Gal(b1-4)GlcNAc(b1-2)Man(a1-3)[GlcNAc(b1-3)Gal(b1-4)GlcNAc(b1-3)Gal(b1-4)GlcNAc(b1-2)Man(a1-6)]Man(b1-4)GlcNAc(b1-4)[Fuc(a1-6)]GlcNAc; conditions: glycan notation: IUPAC condensed, linker removed
# Summary of the method: as §1
# [15] = test system: GlcNAc(b1-3)Gal(b1-4)GlcNAc(b1-3)Gal(b1-4)GlcNAc(b1-3)Gal(b1-4)GlcNAc(b1-2)Man(a1-3)[GlcNAc(b1-3)Gal(b1-4)GlcNAc(b1-3)Gal(b1-4)GlcNAc(b1-3)Gal(b1-4)GlcNAc(b1-2)Man(a1-6)]Man(b1-4)GlcNAc(b1-4)GlcNAc; conditions: glycan notation: IUPAC condensed, linker removed
# Summary of the method: as §1
# [16] = test system: GlcNAc(b1-3)Gal(b1-4)GlcNAc(b1-3)Gal(b1-4)GlcNAc(b1-3)Gal(b1-4)GlcNAc(b1-2)[GlcNAc(b1-3)Gal(b1-4)GlcNAc(b1-3)Gal(b1-4)GlcNAc(b1-3)Gal(b1-4)GlcNAc(b1-6)]Man(a1-6)[GlcNAc(b1-3)Gal(b1-4)GlcNAc(b1-3)Gal(b1-4)GlcNAc(b1-3)Gal(b1-4)GlcNAc(b1-2)Man(a1-3)]Man(b1-4)GlcNAc(b1-4)[Fuc(a1-6)]GlcNAc; conditions: glycan notation: IUPAC condensed, linker removed
# Summary of the method: as §1
# [17] = test system: GlcNAc(b1-3)Gal(b1-4)GlcNAc(b1-3)Gal(b1-4)GlcNAc; conditions: glycan notation: IUPAC condensed, linker removed
# Summary of the method: as §1
# GlcNAc(b1-3)Gal(b1-4)Glc = conditions: glycan notation: IUPAC condensed, linker removed
# Summary of the method: as §1
# Neurocan (Homo sapiens), O14594, sequence (O14594 other isoform, or with tags, fused parts or gaps): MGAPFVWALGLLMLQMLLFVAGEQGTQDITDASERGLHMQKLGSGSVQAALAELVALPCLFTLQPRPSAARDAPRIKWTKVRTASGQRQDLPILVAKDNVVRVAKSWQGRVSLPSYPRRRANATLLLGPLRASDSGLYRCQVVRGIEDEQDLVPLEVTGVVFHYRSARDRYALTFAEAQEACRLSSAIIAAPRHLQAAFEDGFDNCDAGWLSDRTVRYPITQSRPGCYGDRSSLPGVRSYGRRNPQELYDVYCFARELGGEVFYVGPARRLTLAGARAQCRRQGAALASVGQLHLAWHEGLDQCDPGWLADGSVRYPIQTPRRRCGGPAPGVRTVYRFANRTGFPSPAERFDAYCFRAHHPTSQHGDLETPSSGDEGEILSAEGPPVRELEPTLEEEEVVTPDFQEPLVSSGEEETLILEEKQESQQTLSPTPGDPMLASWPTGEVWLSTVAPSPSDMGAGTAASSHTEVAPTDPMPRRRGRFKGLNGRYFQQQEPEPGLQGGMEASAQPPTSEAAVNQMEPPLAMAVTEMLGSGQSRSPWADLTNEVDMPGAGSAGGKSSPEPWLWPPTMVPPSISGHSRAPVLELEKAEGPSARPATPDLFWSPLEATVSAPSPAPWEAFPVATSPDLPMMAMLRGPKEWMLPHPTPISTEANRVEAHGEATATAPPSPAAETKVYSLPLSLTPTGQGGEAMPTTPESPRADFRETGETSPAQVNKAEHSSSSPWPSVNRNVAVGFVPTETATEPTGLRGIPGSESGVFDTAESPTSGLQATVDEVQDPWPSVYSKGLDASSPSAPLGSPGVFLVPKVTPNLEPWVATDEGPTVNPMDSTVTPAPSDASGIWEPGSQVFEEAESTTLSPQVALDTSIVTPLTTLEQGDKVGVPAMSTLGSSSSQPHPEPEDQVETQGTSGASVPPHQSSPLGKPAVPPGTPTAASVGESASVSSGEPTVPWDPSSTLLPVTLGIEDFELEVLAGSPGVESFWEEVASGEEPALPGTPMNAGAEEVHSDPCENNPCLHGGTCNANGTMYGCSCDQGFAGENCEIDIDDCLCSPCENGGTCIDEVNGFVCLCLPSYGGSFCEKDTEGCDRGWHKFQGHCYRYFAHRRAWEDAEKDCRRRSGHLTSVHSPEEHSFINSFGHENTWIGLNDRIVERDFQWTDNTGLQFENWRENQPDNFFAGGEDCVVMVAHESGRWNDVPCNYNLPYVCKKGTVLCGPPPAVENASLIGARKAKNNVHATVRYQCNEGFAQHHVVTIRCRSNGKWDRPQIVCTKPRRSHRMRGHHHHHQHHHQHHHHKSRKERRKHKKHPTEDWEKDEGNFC
# PILRb (Mus musculus), Q2YSF2, sequence (Q2YSF2 entry or part of it): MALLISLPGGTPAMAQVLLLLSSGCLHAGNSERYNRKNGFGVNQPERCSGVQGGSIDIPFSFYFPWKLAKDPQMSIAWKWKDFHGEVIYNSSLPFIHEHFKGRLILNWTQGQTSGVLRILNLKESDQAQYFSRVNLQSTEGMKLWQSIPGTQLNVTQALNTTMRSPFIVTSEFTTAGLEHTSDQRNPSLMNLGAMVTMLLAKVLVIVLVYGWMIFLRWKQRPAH
# C3b (Homo sapiens), P01024, sequence (P01024 23-667): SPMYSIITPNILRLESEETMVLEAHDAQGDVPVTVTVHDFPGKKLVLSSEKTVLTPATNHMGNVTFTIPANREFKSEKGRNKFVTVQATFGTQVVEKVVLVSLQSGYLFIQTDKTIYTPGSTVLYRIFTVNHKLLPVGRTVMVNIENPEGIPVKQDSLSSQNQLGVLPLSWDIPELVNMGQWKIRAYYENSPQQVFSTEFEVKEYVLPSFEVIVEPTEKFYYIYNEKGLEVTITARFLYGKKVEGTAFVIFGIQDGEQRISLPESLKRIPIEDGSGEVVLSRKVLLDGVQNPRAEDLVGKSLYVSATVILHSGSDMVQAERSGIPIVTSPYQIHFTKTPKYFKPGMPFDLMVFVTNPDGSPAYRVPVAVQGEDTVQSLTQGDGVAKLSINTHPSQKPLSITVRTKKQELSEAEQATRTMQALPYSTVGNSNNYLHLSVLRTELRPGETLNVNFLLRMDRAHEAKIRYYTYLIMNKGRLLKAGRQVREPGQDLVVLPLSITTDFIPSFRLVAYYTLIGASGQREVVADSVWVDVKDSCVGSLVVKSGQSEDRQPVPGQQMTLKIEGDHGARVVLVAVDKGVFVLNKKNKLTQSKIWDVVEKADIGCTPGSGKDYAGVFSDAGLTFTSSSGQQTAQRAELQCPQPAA
# SRLC (Mus musculus), Q8VIF6, sequence (Q8VIF6 other isoform, or with tags, fused parts or gaps): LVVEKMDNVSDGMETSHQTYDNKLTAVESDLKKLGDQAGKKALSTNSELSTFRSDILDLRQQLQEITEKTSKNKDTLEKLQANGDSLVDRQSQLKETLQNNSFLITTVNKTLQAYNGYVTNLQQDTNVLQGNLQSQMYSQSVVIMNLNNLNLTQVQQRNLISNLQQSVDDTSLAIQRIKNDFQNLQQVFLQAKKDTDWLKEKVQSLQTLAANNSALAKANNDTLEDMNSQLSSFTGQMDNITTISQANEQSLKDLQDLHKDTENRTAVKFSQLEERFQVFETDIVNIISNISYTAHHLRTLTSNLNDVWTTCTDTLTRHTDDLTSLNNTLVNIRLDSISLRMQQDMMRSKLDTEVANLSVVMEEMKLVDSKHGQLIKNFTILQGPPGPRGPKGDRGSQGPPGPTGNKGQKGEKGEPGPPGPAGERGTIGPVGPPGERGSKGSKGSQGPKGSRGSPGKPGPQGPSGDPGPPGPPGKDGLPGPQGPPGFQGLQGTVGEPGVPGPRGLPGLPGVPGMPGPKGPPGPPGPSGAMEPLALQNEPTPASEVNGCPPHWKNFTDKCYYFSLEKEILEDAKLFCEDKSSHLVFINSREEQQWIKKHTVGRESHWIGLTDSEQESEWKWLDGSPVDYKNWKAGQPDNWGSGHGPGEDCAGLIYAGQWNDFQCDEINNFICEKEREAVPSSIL
# CHT (Homo sapiens), sequence (chain, as listed by the source): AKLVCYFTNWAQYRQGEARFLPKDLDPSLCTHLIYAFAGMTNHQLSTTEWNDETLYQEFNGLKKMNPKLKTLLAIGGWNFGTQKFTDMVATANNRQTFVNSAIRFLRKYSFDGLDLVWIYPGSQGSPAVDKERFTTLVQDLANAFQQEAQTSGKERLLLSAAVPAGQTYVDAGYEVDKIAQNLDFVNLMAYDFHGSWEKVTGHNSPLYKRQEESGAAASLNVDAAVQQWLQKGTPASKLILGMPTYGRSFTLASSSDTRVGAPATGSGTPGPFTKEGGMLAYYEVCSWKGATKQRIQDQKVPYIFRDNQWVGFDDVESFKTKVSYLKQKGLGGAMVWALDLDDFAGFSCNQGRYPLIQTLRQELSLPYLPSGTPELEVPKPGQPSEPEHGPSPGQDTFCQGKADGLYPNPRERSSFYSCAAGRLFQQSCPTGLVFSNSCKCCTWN
# Avaren (Actinomycete K97), sequence (chain, as listed by the source): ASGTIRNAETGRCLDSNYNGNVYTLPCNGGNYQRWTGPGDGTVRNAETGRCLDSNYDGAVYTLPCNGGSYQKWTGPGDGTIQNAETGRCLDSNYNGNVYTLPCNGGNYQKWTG
# 6RG (Lolium perenne), sequence (chain, as listed by the source): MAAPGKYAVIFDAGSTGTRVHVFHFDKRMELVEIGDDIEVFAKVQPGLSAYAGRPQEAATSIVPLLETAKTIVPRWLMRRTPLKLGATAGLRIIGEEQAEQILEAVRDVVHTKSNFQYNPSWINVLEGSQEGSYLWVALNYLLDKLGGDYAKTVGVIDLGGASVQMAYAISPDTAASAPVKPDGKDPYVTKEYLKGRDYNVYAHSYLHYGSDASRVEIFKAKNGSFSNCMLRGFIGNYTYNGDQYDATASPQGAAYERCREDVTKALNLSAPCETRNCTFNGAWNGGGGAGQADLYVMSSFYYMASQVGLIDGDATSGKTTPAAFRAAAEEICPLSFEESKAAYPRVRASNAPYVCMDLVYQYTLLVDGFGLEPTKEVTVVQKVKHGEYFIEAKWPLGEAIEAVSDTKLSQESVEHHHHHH
# Regenerating Gene IV (Homo sapiens), Q9BYZ8, sequence (Q9BYZ8 whole entry, looked up): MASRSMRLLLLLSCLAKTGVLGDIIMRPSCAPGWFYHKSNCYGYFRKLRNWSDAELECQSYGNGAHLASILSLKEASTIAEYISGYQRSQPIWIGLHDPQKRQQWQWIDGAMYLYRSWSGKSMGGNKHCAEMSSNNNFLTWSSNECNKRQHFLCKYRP
# wLAT-1A (Homo sapiens), Q01650, sequence (Q01650 whole entry): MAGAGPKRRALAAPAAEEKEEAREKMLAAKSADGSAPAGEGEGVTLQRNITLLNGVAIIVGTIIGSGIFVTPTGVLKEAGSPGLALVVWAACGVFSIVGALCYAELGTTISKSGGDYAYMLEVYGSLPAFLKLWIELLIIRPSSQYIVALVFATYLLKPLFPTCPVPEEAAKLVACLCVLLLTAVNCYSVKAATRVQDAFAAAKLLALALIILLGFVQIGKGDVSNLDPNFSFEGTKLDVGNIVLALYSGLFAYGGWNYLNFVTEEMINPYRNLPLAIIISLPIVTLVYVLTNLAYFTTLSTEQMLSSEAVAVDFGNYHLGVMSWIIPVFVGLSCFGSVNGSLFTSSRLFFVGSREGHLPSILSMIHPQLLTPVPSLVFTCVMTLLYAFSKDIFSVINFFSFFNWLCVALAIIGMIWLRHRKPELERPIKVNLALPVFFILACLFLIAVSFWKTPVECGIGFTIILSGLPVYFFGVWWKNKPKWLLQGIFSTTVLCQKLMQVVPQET
substance,measurement,setting,value
CHT (Homo sapiens),glycan array binding signal (z-score),[1],-0.177
"C3b (Homo sapiens), P01024",glycan array binding signal (z-score),[2],-0.291
"Neurocan (Homo sapiens), O14594",glycan array binding signal (z-score),[3],-0.834
same,glycan array binding signal (z-score),[4],-1.33
same,glycan array binding signal (z-score),GlcNAc(b1-3)Gal,-0.097
"Siglec-8 (Homo sapiens), Q9NYZ4",glycan array binding signal (z-score),[3],-0.041
same,glycan array binding signal (z-score),[5],0.376
same,glycan array binding signal (z-score),[6],5.14
same,glycan array binding signal (z-score),[7],-0.061
same,glycan array binding signal (z-score),[8],-0.415
same,glycan array binding signal (z-score),[9],0.693
same,glycan array binding signal (z-score),[10],-0.017
"PILRb (Mus musculus), Q2YSF2",glycan array binding signal (z-score),[11],0.569
same,glycan array binding signal (z-score),[4],-0.214
Avaren (Actinomycete K97),glycan array binding signal (z-score),[12],-0.134
MpAFP RI GFP (Marinomonas primoryensis),glycan array binding signal (z-score),[13],5.77
same,glycan array binding signal (z-score),[14],2.86
same,glycan array binding signal (z-score),[15],4.26
same,glycan array binding signal (z-score),[16],1.39
"SRLC (Mus musculus), Q8VIF6",glycan array binding signal (z-score),[17],-0.205
6RG (Lolium perenne),glycan array binding signal (z-score),[17],-0.272
"wLAT-1A (Homo sapiens), Q01650",glycan array binding signal (z-score),GlcNAc(b1-3)Gal(b1-4)Glc,-0.411
"Regenerating Gene IV (Homo sapiens), Q9BYZ8",glycan array binding signal (z-score),GlcNAc(b1-3)Gal,-0.345
